# PubChem BioAssay (NCI)
# About 83,000 compounds went through this panel and 20% of them were active in at least one assay; those are over-represented in the sample as a whole.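 Interpretation: 100, growth as untreated; towards 0, rising growth inhibition; 0, no net growth; 0 to -100, cell death. Compounds scoring below 10 were considered active.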 Values without a mark were called inactive. Active and inactive are the calls of the source.
# System: HOP-62 NSCLC
# Experiment: NCI-60 one-dose screen, 48 h (100 = growth as untreated, 0 = no growth, -100 = all killed)
# Conditions: 10 µM
row,Structure (SMILES),growth
1,CCCCCCCCCCCCCCCCn1cc[n+](C)c1,-82.7% (active)
2,O=C1/C(=C/c2cccs2)CCC/C1=C\c1cccs1,96.7%
3,COC(=O)C1(C(=O)OC)C2C(=O)C3C(C21)C3(C(=O)OC(C)(C)C)C(=O)OC(C)(C)C (stereo unspecified),99.9%
4,COc1ccc(Cn2cc3c(c2-c2ccccc2)CC(C)(C)c2cnoc2-3)cc1,34.2%
5,CC(C)C[C@H](NC(=O)Cn1ccc2ccccc2c1=O)B(O)O,98.4%
6,Cc1cc(Nc2cccc(F)c2)nc(NCc2ccccc2)n1,70.5%
7,O=C(/C=C/c1ccc(Cl)cc1)c1ccc(Br)cc1,97.2%
8,Cc1cc2cc3c(=O)[nH]c(=O)cc-3n(CC(O)C(O)C(O)CO)c2cc1C (stereo unspecified),81.1%
9,N#Cc1cnc2ccc(NCc3cnc[nH]3)cc2c1Nc1ccc(F)c(Cl)c1,94.3%
10,Cn1c(=O)c2[nH]c(C(O)c3ccc(Cl)cc3)nc2n(C)c1=O (stereo unspecified),94.7%
11,Cc1ccc(S(=O)(=O)Nc2cccc3[nH]c(C(F)(F)F)nc23)cc1,36.4%
12,CCCCCCCOc1cccc(/C=C2/C(=O)N=C3SCCCN32)c1,85.7%
13,Cc1ccc(C)c(S(=O)(=O)NC2c3ccccc3Oc3ccccc32)c1,96.1%
14,Nc1nc2c(nnn2C2CC(O)C(CO)O2)c(=O)[nH]1 (stereo unspecified),69%
15,Cc1nc2cc(-n3c(-c4ccc(F)cc4)nc4ccccc4c3=O)ccc2n1Cc1ccccc1,45.1%
16,CCN(CCCNC(=O)Cc1cc(=O)oc2cc(N(C)C)ccc12)CCNc1ccnc2cc(Cl)ccc12,85.6%
